Screening data deposited in PubChem by National Center for Advancing Translational Sciences (NCATS).
Only some compounds are listed: those with a hit (about 1.4% of all), similar ones and a draw of the others.
HTT-AS promoter: Primary qHTS for Identification of Small Molecule Activators of Huntingtin-Antisense Promoter Activity. Potency, µM (top dose mostly 57.5 µM), hits mostly activators. AID 1508624, 2021. HEK293 HTT-AS promoter firefly luciferase reporter, 24 h; response scale: percent change from vehicle, -100% = no light. hit rate 0.24% among 48,000; also: nearly all actives have a fitted effect of over 55% in size
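Firefly luciferase signal from promoter-reporter HEK293 cells was scaled between vehicle (0%) and zero RLU (-100%). Compounds were tested at final concentrations of up to 57.5 uM over 24 h at 37 degrees C. PTC124 at 50 uM final served as control inhibitor.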
GALK inh: qHTS Assay for Inhibitors of Human Galactokinase (GALK): NCGC Sytravon Library Screen; P51570; recombinant GALK, Kinase-Glo ATP luminescence, 1 h; Potency, µM (series often up to 57.5 µM), hits mostly inhibitors; 44,000 tested, under 10 active
Target sequence (P51570 whole entry, looked up): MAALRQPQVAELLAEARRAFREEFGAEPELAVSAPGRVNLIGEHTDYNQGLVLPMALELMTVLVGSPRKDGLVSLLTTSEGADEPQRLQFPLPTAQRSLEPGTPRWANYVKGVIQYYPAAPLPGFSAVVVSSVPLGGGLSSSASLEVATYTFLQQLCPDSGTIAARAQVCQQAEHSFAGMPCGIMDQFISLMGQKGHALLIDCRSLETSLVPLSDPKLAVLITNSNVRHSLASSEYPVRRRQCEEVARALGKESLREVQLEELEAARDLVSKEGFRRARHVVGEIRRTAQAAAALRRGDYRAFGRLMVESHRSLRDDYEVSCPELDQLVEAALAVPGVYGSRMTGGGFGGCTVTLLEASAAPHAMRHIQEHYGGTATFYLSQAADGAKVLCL
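5 nM GALK; 35 uM ATP; 100 uM D-galactose; 20 mM HEPES pH 8.0, 5 mM MgCl2, 60 mM NaCl, 1 mM DTT, 0.01% BSA; 1 h RT; Kinase-Glo Plus luminescence.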
B2AR arrestin ag: qHTS assay of beta-arrestin-biased ligands of beta2-adrenergic receptor: NCGC Sytravon Library Screen; Beta-2 adrenergic receptor (Homo sapiens), P07550; HTLA Tango cells, beta-arrestin recruitment, luciferase luminescence, 18 h; Potency, µM (top dose mostly 46.1 µM), hits mostly activators; 44,000 tested, under 10 active
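First, Tango cells carrying beta2-AR and beta-arrestin fusions received compound up to 46 microM. After 18 hr at 37 degrees C, luciferase substrate was added for 15 minutes, then luminescence gave %Activity for curve fitting.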
HTT promoter inh: Primary qHTS for Identification of Small Molecule Inhibitors of Huntingtin Promoter Activity; HEK293 HTT promoter firefly luciferase reporter, 24 h; Potency, µM (top dose mostly 57.5 µM), actives largely listed as inhibitors; hit rate 0.93% among 48,000; AID 1508623, 2021; also: nearly all actives have a fitted effect of over 50% in size
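Firefly luciferase signal from promoter-reporter HEK293 cells was scaled between vehicle (0%) and zero RLU (-100%). Compounds were tested at final concentrations of up to 57.5 uM over 24 h at 37 degrees C. PTC124 at 50 uM final served as control inhibitor.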
TSG101-PTAP inh: qHTS Validation Assay for Inhibitors of HIV-1 Budding by Blocking the Interaction of PTAP/TSG101: Sytravon Library Screen. Tumor susceptibility gene 101 protein (Homo sapiens), Q99816. Fluorescence polarization, FITC-PTAP peptide/Tsg101, 20 min. 44,000 tested, under 10 active. Potency, µM (series often up to 115 µM), usual class: inhibitors
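The Tsg101 binding domain, at 10 uM final, is mixed with compound and a FITC peptide bearing the PTAP motif (50 nM final). After 20 min at r.t., polarization is measured; actives defined by CRC class, efficacy cut-off 60% inhibition.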
GALC G270D up: A Novel Cell-Based Assay to Identify Small Molecules for B -Galactocerebrosidase; P54803; 145M-Twi-hGALC-G270D cells (Twitcher mouse brain line with human GALC G270D), HMU-beta-Gal fluorescence, 48 h; Potency, µM (highest dose often 57.5 µM), actives largely listed as activators; hit rate 0.1% among 45,000; also: nearly all actives have a fitted effect of over 65% in size
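Live 145M-Twi cells (Twitcher mouse brain-derived, GALC-null) stably expressing human GALC-G270D, with a wild-type GALC line, were compound-treated. Residual GALC activity was then read as fluorescence from 0.1 mM final HMU-β-gal at pH 5.2; higher signal means activation.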
Of the large screens only hits and unclear results are named; the others gave an inactive call; ! = a repeat was not active. Calls follow the shape of the dose curve; as a rule, active = well fitted curve in the direction sought with a large enough effect; inconclusive = small, poorly fitted or top-dose-only effect, or another doubt; inactive = no such curve, though single readings can be large; an effect the other way counts as inactive or inconclusive.

Cc1ccc(C(=O)Nc2ccc3c(c2)N(C)C(=O)c2ccccc2S3)cc1F	HTT promoter inh 13µM
CC(C)c1ccc(S(=O)(=O)c2nnn3c2nc(NCc2cccs2)c2sccc23)cc1	none
O=C(O)CCc1nc2ccccc2[nH]1	none (no result: GALK inh, B2AR arrestin ag, TSG101-PTAP inh)
COc1cc(CN(C(=O)c2ccc(Cl)cc2)C2CCS(=O)(=O)C2)cc(OC)c1OC (stereo unspecified)	none
COc1ccc(N(Cc2ccccc2)C(=O)c2nc(SC)ncc2Cl)cc1	HTT promoter inh 20µM
COCCNC(=O)C1CCN(C(=O)c2cc3sccc3n2Cc2ccc(Cl)cc2)CC1	HTT promoter inh inconclusive
CCN(CC)c1ccc(C(=O)NCc2ccc3c(c2)CCN3C(C)=O)cc1	none
CN1C(=O)c2ccccc2Sc2ccc(NC(=O)N3CCN(c4ccc(F)cc4)CC3)cc21	HTT promoter inh 28µM
CCc1ccc(NC(=O)C(CC)n2c(=O)c(-c3ccccc3NC(C)=O)nc3ccccc32)cc1 (stereo unspecified)	HTT promoter inh 14µM
COc1cc2c(cc1OC)n(CC(=O)Nc1ccccc1)c(=O)n1nc(-c3ccccc3)nc21	none
Cc1cc(NCc2ccccc2Cl)n2cnnc2n1	HTT promoter inh 18µM
COc1ccc(Br)cc1C(=O)Nc1nc2ccc(F)cc2s1	HTT-AS promoter 1.8µM
Cc1ccc(C)c(Cn2c3ccccc3c3cnn(CC(=O)NCCc4ccccc4)c(=O)c32)c1	none
COc1ccc(OC)c(S(=O)(=O)Nc2ccc3c(c2)n(C)c(=O)n3C)c1	none
CCn1c(=N)c(C(=O)NC2CCCCC2)cc2c(=O)n3cccc(C)c3nc21	GALC G270D up 28µM
COc1cc(NC(=O)Cn2nc(C(F)(F)F)c3c2CCCC3)cc(OC)c1OC	GALK inh inconclusive, HTT promoter inh 22µM
CSc1ccc(CNC(=O)C2CCCN(S(=O)(=O)N(C)c3ccc(F)cc3)C2)cc1 (stereo unspecified)	HTT promoter inh 22µM
COc1ccc(-c2nc(CSCC(=O)N3CCN(c4ccccc4F)CC3)c(C)o2)cc1	HTT promoter inh 28µM
O=C(Cn1nnnc1-c1ccccc1F)Nc1ccc(OC(F)(F)F)cc1	none
COc1ccc2oc(-c3ccc(C)c(NC(=O)CSc4ccc(Cl)cc4)c3)nc2c1	none
COc1ccc(-c2noc(N3CCC(C(=O)N4CCN(c5ccccc5F)CC4)CC3)n2)cc1	HTT promoter inh inconclusive
Cc1cccc(CCNC(=O)c2c[nH]c3ccc(S(=O)(=O)Nc4ccccc4F)cc3c2=O)c1	HTT promoter inh 22µM
Cc1c(C(=O)Nc2ccc(C(=O)O)cc2)nnn1-c1ccccc1	HTT promoter inh 2.5µM
O=C(CSc1nccn1Cc1ccco1)Nc1ccc(F)cc1	none
Cn1c(NCc2ccccc2F)nc2ccccc21	HTT-AS promoter 5µM
CCOc1ccc(-c2nc(CSCC(=O)NCCc3ccc(OCC)c(OCC)c3)c(C)o2)cc1	HTT promoter inh 14µM
CCc1ccccc1NC(=O)C1CCC(CNS(=O)(=O)c2ccc3c(c2)CC(C)N3C(C)=O)CC1 (stereo unspecified)	none
CCOc1ccccc1N(CC)C(=O)c1cc2c(=O)[nH]c3ccc(C)cc3c2s1	HTT promoter inh 2.5µM
CCCCNC(=O)CCc1c(C)nc2cc(-c3ccccc3)nn2c1C	HTT promoter inh 2µM
CCc1ccc(NS(=O)(=O)c2ccc3oc(=O)c4ncn(CC)c4c3c2)cc1	none
CC(=O)c1ccc(N2CCN(c3ncnc4onc(C)c34)CC2)cc1	HTT promoter inh 4.5µM
CN(C(=O)c1cc2c(=O)n3ccccc3nc2n1C)c1ccccc1	HTT-AS promoter 5.6µM
Cc1ccc(C)c(NS(=O)(=O)c2ccc3c(c2)CCCN3C(=O)C2CCC2)c1	HTT promoter inh inconclusive
CCS(=O)(=O)c1ncc(Cl)c(C(=O)N(Cc2ccccc2)c2ccc(OC)cc2)n1	HTT promoter inh 16µM
Cc1ccc(NC(=O)CSc2nccn2Cc2ccco2)cc1Cl	HTT-AS promoter 13µM
COc1ccc(C(=O)NCCn2cc(SCc3cccc(F)c3)c3ccccc32)cc1OC	HTT promoter inh 25µM
COc1cccc(-c2nc(SCC(=O)NCc3ccccc3)c3c(=O)n(C)c(=O)n(C)c3n2)c1	none
COC(=O)c1c(C)oc2ccc(N(C(=O)c3ccncc3)S(=O)(=O)c3cc(C)c(C)cc3C)cc12	HTT promoter inh 13µM
COc1ccc(NS(=O)(=O)c2ccc3c(c2)CCN3C(=O)C2CC2)cc1OC	HTT promoter inh 4µM
CCOC(=O)c1[nH]c(C)c(C(=O)NCCc2ccccc2)c1C	HTT-AS promoter 7.9µM
Cc1ccc(NC(=O)C2CCN(c3nc(-c4ccc(C(C)C)cc4)no3)CC2)c(Cl)c1	HTT promoter inh 0.1µM
CCOc1ccc(-c2cc(CCCC(=O)NCCc3ccc(Cl)cc3)no2)cc1	HTT promoter inh 1.8µM
CC(C)C(NS(=O)(=O)c1cccc2cccnc12)C(=O)Nc1ccc(OC(F)(F)F)cc1 (stereo unspecified)	none
COc1ccccc1-c1cc2nc(C)c(CCC(=O)NCc3cccc(Cl)c3)c(C)n2n1	HTT promoter inh 13µM
COc1ccccc1C(=O)NCC(c1ccc(N(C)C)cc1)N1CCc2ccccc21 (stereo unspecified)	none
Cc1cc(NC(=O)c2ccccc2F)ccc1-c1nc2ccccc2s1	HTT-AS promoter 0.89µM
CCOc1ccccc1CC1C(=O)Nc2ccc(Br)cc21 (stereo unspecified)	HTT promoter inh 18µM
CCOC(=O)c1c(C)oc2nc(C)nc(NCCCN3CCN(c4ccccc4)CC3)c12	none
Cc1ccc(CSc2cn(CCNC(=O)c3cccs3)c3ccccc23)cc1	HTT promoter inh inconclusive
